Test results from the supplement of paper PMC11150407.
About 45 (2%) of roughly 3,000 compounds showed an effect of 50% or more. The sample holds strong results, similar compounds and a random draw of the others, so the mix is not that of the screen.

Tested on: MOLM1 and UCSD/AML1 (averaged)
Experiment: cell viability relative to DMSO control (POC); higher = less growth inhibition
Settings: 1 µM; 72 h
Experimental: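 Primary viability screen in the 3q26 EVI1-high AML cell lines MOLM1 and UCSD/AML1, compounds at 1 uM for 72 h. ATP CellTiter-Glo read-out given as percent viable over DMSO control (POC), averaged over duplicates. This mapping covers the TimTec NDL-3000 natural derivative library, whose compounds are identified by TimTec catalogue codes (ST...).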

SMILES	cell viability [%]
Cn1c(=O)c2ccccc2n(CC(=O)N2CCc3ccccc3C2)c1=O	107
Cc1ccc2c(CN3CCN(Cc4ccc(Cl)cc4)CC3)cc(=O)oc2c1	96.2
O=c1[nH]c(=O)n(C2C[C@H](O)[C@@H](CO)O2)cc1I (some centres undefined)	89.8
CC(=O)OC1CC(n2cc(C)c(=O)[nH]c2=O)OC1CO (centres undefined)	98.2
O=C(/C=C/c1ccc(NC(=O)c2cc(NC(=O)C(c3ccccc3)c3ccccc3)cc(NC(=O)C(c3ccccc3)c3ccccc3)c2)cc1)c1ccccc1	94.6
CCOC(=O)c1sc(NC(=O)/C=C/c2ccccc2)c(C(=O)OCC)c1C	96
COc1ccc2c(c1)c(CC(=O)NCCSc1ccccc1)c(C)n2C(=O)c1ccc(Cl)cc1	98.5
COc1cccc(NC(=O)Cn2c(=O)cc(C(=O)N3CCCC3)c3ccccc32)c1	102
COc1ccc2oc(C(Cl)(Cl)Cl)cc(=O)c2c1	3.78
COc1ncnc2nc[nH]c12	100
CCOC(=O)c1ccc2[nH]c(-c3ccccc3)cc(=O)c2c1	7.45
COc1cc(C(=O)N2CCN(c3cccc(C)c3C)CC2)cc(OC)c1OC	12.5
COc1ccc(OC)c2c(C)cc(SCC(=O)c3ccc4c(c3)OCCO4)nc12	101
C=CCN(C(=O)CSc1nc2ccccc2c(=O)[nH]1)c1ccccc1	88.4
COC(=O)C1=C(C)NC2=C(C(=O)CC(c3ccc(OC)c(OC)c3)C2)C1c1cc(OC)c(OC)c(OC)c1 (centres undefined)	101
CCC1C/C(=C\c2ccc(OC)cc2)C(=O)/C(=C/c2ccc(OC)cc2)C1 (centres undefined)	12.8
COc1ccc(/C=C/C(=O)c2ccccc2)cc1COc1ccc(Cl)cc1	106
COC(=O)C1=C(C)NC(SCC(=O)c2ccc3c(c2)OCO3)=C(C#N)C1c1cccs1 (centres undefined)	95.7
COc1ccc(/C=C/C(=O)N2CCc3c([nH]c4ccccc34)C2c2ccc(OC)cc2)cc1 (centres undefined)	90.2
O=C(/C=C/c1ccc(Cl)cc1Cl)c1ccc(Br)cc1	108
COc1ccc(C2c3[nH]c4ccccc4c3CCN2C(=O)/C=C/c2ccc(OC)c(OC)c2)cc1 (centres undefined)	81.9
CCOc1ccccc1C(=O)NCCc1c(C)[nH]c2ccccc12	105
O=C(CCNc1n[nH]c(=O)[nH]c1=O)N/N=C/c1cccnc1	93

SMILES	cell viability [%]
CCN(CC)CCC(=O)c1ccc(OC)c(OC)c1	98.6
CCN(CC)c1ccc2cc(-c3ccc(OC)cc3)c(=O)oc2c1	88.7
O=[N+]([O-])C1=Cc2ccccc2OC1c1ccc2c(c1)OCO2 (centres undefined)	2.67
O=C(/C=C/c1ccccc1)c1ccc(O)cc1	2.68
CCN(CC)c1ccc2[nH]c3c(C(N)=O)cc(=O)c(=O)c=3oc2c1	3.99
O=C(O)CNC(=O)c1ccc(Cl)cc1	108
Cc1ccc2oc(-c3ccccc3C)cc(=O)c2c1	21.6
COC(=O)c1c(C)n(CCOc2ccc(F)cc2)c2ccc(O)cc12	96.9
O=C(O)c1ccc2[nH]c3c(c2c1)CCCC3	95.7
COc1cc(O)c(C(=O)/C=C/c2ccco2)c(OC)c1	112
COc1ccc(C(=O)N2CCCc3cccc(OC)c32)cc1OC	90.1
CCOC(=O)c1ccc2[nH]c(=O)c(C)c(O)c2c1	108
CCn1c2ccccc2c2cc(/C=N/NC(=O)c3cc(OC)c(OC)c(OC)c3)ccc21	10.7
COc1ccc(Nc2nc(N)c(C(=O)c3ccc(OC)c(OC)c3)s2)cc1	15.4
CC(C)COc1ccc(C(=O)N/C(=C\c2ccccc2)C(=O)NCCNC(=O)/C(=C\c2ccccc2)NC(=O)c2ccc(OCC(C)C)cc2)cc1	103
Cc1ccc(N2C3=C(C(=O)CC(C)(C)C3)C(c3ccc(O)cc3)C3=C2CC(C)(C)CC3=O)cc1	89.8
Cc1ccc2oc(-c3ccc(Cl)cc3)cc(=O)c2c1	85.9
COc1cc(C(=O)NC2Cc3ccccc3NC2=O)cc(OC)c1OC (centres undefined)	109
Cc1ccc(NC(=O)CSc2nc3c(=O)[nH]cnc3n2CC2CCCO2)c(Cl)c1 (centres undefined)	98.7
COc1ccc(OCc2cc(C=O)ccc2OC)cc1	107
CCOC(=O)c1c(CC(C#N)(c2ccccc2)c2ccccc2)n(C)c2cc(Br)c(OC)cc12	17.7
O=C1C[C@H](n2nc(-c3ccccc3Br)oc2=S)[C@H]2CO[C@@H]1O2	55.5
Cc1ccc2c(C)cc(=O)[nH]c2c1C	109

SMILES	cell viability [%]
NC(=O)CC1CCCCN1 (centres undefined)	126
COc1ccc(/C=C(\C#N)C(=O)OC(C)C)c(OC)c1OC	106
Cc1ccc2c(CN3CCN(Cc4ccc(Br)cc4F)CC3)cc(=O)oc2c1	100
COCCOC(=O)c1c(C)n(CCOC23CC4CC(CC(C4)C2)C3)c2c1cc(O)c1ccccc12	81.2
CCOC(=O)CCc1ccc2c(c1)NC(=O)CC2	91.8
CCOc1cc(/C=C2\Oc3ccc(C(=O)OC)cc3C2=O)ccc1O	16.8
COc1ccc(C2c3[nH]c4ccccc4c3CCN2C(=O)/C=C/c2cc(OC)c(OC)c(OC)c2)cc1 (centres undefined)	32.6
Cc1ccc(OCCSc2ncnc3nc[nH]c23)cc1	92.7
Cc1ccc(/C=C2\Oc3cc(O)ccc3C2=O)cc1	98.7
COc1cc(N(C(C)=O)C2OC(COC(C)=O)C(OC(C)=O)C(OC(C)=O)C2OC(C)=O)c(OC)c2c(C)cc(C)nc12 (centres undefined)	98.5
COc1ccc(-c2cc(-c3ccc4c(c3)OCO4)[nH]c(=O)c2C#N)cc1	97.1
O=C(OCC1CCCN2CCCCC12)c1ccccc1O (centres undefined)	96.9
COc1cc(C(=O)Nc2ccc(C(=O)c3cccs3)cc2)cc(OC)c1OC	99.7
Cc1cccc(NC(=O)CSc2nc3c(=O)[nH]cnc3n2C)c1C	95.1
Cc1cc(C)c(NC(=O)Cn2c(=O)cc(C(=O)N3CCc4ccccc4C3)c3ccccc32)c(C)c1	100
O=C(O)c1ccccc1-c1c2ccc(=O)c(Br)c-2oc2c(Br)c(O)ccc12	103
COc1ccc2c(c1)c(CC(=O)NCc1ccccn1)c(C)n2C(=O)c1ccc(Cl)cc1	84.5
CCOC(=O)C1=C(C)N(C)C(=O)NC1c1cc(Br)c(O)c(OC)c1 (centres undefined)	116
N#CC1=C(N)Oc2cc(O)ccc2C1c1ccccc1 (centres undefined)	104
COc1ccc2c(=O)c(O)c(-c3ccccc3)oc2c1	62.7
CC(C)(C)c1ccc(C(=O)NCC(=O)O)cc1	95.9
COc1ccc(-c2nnc(SCc3nc4ccccc4[nH]3)o2)cc1OC	95.3
O=C(O)/C=C/c1ccc(Cl)c(Cl)c1	97.8
